The nature of assay [1]: qHTS profiling of the MIPE4 collection as inhibitors of Plasmodium falciparum (DD2) proliferation (Rep 2) (AID 743346; call rule not given here). The note with it: P. falciparum Dd2 in erythrocytes, SYBR Green DNA, 72 h; at 28.5 µM unless noted. An outline of the steps: (§1)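 Erythrocytes infected with P. falciparum (0.3% parasitemia, 2.5% hematocrit) incubated with compounds 72 h at 37 C, 5% CO2. Lysis with saponin/Triton buffer containing SYBR Green I, overnight at room temperature in the dark; DNA fluorescence (485/535 nm) normalised to 0.29 uM artemisinin and DMSO.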

Assay [2] in a line: qHTS profiling of the MIPE4 collection as inhibitors of Plasmodium falciparum (HB3) proliferation (AID 743347; call rule not given here;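 also: plate controls were DMSO vehicle wells for no effect and artemisinin wells for full effect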). The settings on record: P. falciparum HB3 in erythrocytes, SYBR Green DNA, 72 h; at 28.5 µM unless noted. A digest of the protocol: as §1
A general note: qHTS replaces the single test concentration by a dilution series.

Assay [3] is described as follows: High-throughput drug toxicity screening in the BPDCN cell line Gen2.2 (AID 1224824; call rule not given here;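 also: cells exposed to compounds for 48 h before reading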). The note with it: Gen2.2 BPDCN cells; at 45.8 µM (top of the series) unless noted. A digest of the protocol:
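Gen2.2 cells, 500 per well in phenol red-free RPMI with 10% FBS, exposed to compounds 48 h at 37 C, 5% CO2; viability by CellTiter-Glo luminescence. Percent activity scaled to DMSO (100%) and 9.2 uM bortezomib final (0%).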

Assay [4] in a line: High-throughput drug toxicity screening in the BPDCN cell line Cal-1 (AID 1224825; call rule not given here). The note with it: Cal-1 BPDCN cell viability, qHTS; at 45.8 µM (top of the series) unless noted. A digest of the protocol:
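500 Cal-1 cells/well, RPMI + glutamine + 10% FBS (phenol red-free); cpd added by pin tool; 48 h, 37C, 5% CO2; CTG 15 min RT, lumi read. Normalised: DMSO 100%, bortezomib 9.2 uM 0%.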

The nature of assay [5]: qHTS assay for measurement of the activity of small molecule inhibitors on Zika virus induced Caspase-3 activity in human iPSC derived neural progenitor cells (hNPCs) (AID 1224857). Also: nearly all actives have a fitted effect of over 65% in size. Also: potency is read from the fitted curve at half-maximal effect. An outline of the steps: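 After overnight (16–20 h) culture at 350 cells/well, hNPCs get compound, then ZIKV 2 FFU/cell one hour later. Six hours on, Caspase-Glo 3/7 is added and luminescence measured.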

Assay [6] can be described thus: qHTS assay for measurement of the activity of small molecule inhibitors on Zika virus induced Caspase-3 activity in human astrocytoma cells (AID 1224859). Also: potency is read from the fitted curve at half-maximal effect. An outline of the steps:
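Inhibition of Zika-induced caspase-3/7 activity: SNB-19 cells, 1 h compound pretreatment, ZIKV 2 FFU/cell for 6 h at 37 C, Caspase-Glo luminescence read-out.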

A short description of assay [7]: qHTS Screen of the MIPE 4.0 Collection Against Ewings Sarcoma (RDES) (AID 1259252). Also: nearly all actives have a fitted effect of over 35% in size. Also: potency is read from the fitted curve at half-maximal effect. An outline of the steps: (§2)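 CellTiter-Glo luminescence after 48 h compound exposure (titration) gave viability; percent activity used DMSO-treated cells as no inhibition and medium-only wells as full inhibition. Cells grown in RPMI/5% FBS, dosed 4 h post-seeding.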
Assay [8] can be described thus: qHTS Screen of the MIPE 4.0 Collection Against Ewings Sarcoma (TC71) (AID 1259253). Also: nearly all actives have a fitted effect of over 40% in size. Also: potency is read from the fitted curve at half-maximal effect. An outline of the steps:
as §2

Assay [9] is described as follows: qHTS Screen of the MIPE 4.0 Collection Against Ewings Sarcoma (EW8) (AID 1259255). Also: nearly all actives have a fitted effect of over 35% in size. Also: potency is read from the fitted curve at half-maximal effect.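 As to viability: 100% = DMSO-treated cells and 0% = medium-only wells without cells.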 A digest of the protocol:
as §2

Assay [10] in a line: qHTS Screen of the MIPE 4.0 Collection Against Ewings Sarcoma (TC32) (AID 1259256). Also: nearly all actives have a fitted effect of over 45% in size. Also: potency is read from the fitted curve at half-maximal effect. A digest of the protocol: as §2

Here are results for 13 compounds from PubChem BioAssay (NCATS).

Records with an inconclusive call do not appear. Calls of active or inactive are those of the source. Unless noted, calls follow the shape of the dose curve; as a rule, active = well fitted inhibition curve with a large enough effect; inconclusive = small, poorly fitted or top-dose-only effect; inactive = no such curve, though single readings can be large or run the other way.

Turning to `Nc1nc(N)c2nc(-c3cccc(O)c3)c(-c3cccc(O)c3)nc2n1`, in assay [1], the parasite growth, % of control (lower = inhibition) came out at 26.2%. In [2], the growth, % of control is 11%. Further, in [3], the cell viability, % of control (lower = more cytotoxic) was 15.8%. The viability (% of control) in assay [4] worked out at 5.3%. Further, the Potency result in assay [5] and in assay [6] was “inactive” throughout. Besides, the Potency is 23.5 µM (active) in assay [7], 20.9 µM (active) in assay [8], 23.5 µM (active) in [9] and 20.9 µM (active) in assay [10].
Consider `COc1ccc(Nc2nccc(NCCO)n2)cc1`, for which, in assay [1], the parasite growth, % of control (lower = inhibition) turned out to be 83.3%. Besides, the growth, % of control in assay [2] is 87.1%. Besides, the cell viability, % of control (lower = more cytotoxic) in assay [3] amounted to 195%. Further, the viability (% of control) in assay [4] is 111%. The Potency entry in assay [5], in assay [6], in assay [7], in [8], in [9] and in [10] was “inactive” each time.
As to `N#Cc1ccc(COC[C@H]2O[C@@H](n3c(NCc4ccc(Cl)c(Cl)c4)nc4c(N)ncnc43)[C@@H](O)[C@@H]2O)cc1`, in assay [1], the parasite growth, % of control (lower = inhibition) came to 23.2%. In [2], this compound showed a growth, % of control of 23.2%. Also, in [3], the cell viability, % of control (lower = more cytotoxic) is 10.7%. The viability (% of control) in [4] is 3.42%. The Potency entry in [5] and in assay [6] was “inactive” each time. Moreover, the Potency was 9.35 µM (active) in assay [7], 9.35 µM (active) in [8], 9.35 µM (active) in assay [9] and 5.26 µM (active) in [10].
In the case of `O=C(C[C@@H]1CC=CCCC(=O)O[C@H](c2ccccc2)CNC1=O)NCc1ccc(Cl)cc1`, the parasite growth, % of control (lower = inhibition) in [1] was 65.3%. The growth, % of control in assay [2] was 54.9%. Moreover, the cell viability, % of control (lower = more cytotoxic) in assay [3] turned out to be 17%. Further, the viability (% of control) in [4] was determined as 94.4%. For the same compound, the Potency entry in assay [5], in assay [6], in assay [7], in assay [8], in assay [9] and in [10] was “inactive” in each case.
For `COc1cc(OC)c(NC(=O)Nc2cc(C)on2)cc1Cl`, the parasite growth, % of control (lower = inhibition) in assay [1] was 54.6%. In assay [2], this compound gave a growth, % of control of 81.5%. Moreover, the cell viability, % of control (lower = more cytotoxic) in assay [3] turned out to be 187%. For the same compound, the viability (% of control) in assay [4] stood at 80.9%. Besides, the Potency result in [5], in assay [6], in assay [7], in assay [8], in assay [9] and in assay [10] was “inactive” in each case.
As for `C[C@H]1C[C@H]2[C@@H]3CCC4=CC(=O)C=C[C@]4(C)[C@@H]3C(=O)C[C@]2(C)[C@@]1(O)C(=O)CO`, the parasite growth, % of control (lower = inhibition) in assay [1] was 81.9%. In assay [2], this compound came in with a growth, % of control of 86.6%. Further, in [3], the cell viability, % of control (lower = more cytotoxic) was determined as 87.7%. Besides, the viability (% of control) in assay [4] was found to be 108%. Moreover, the Potency entry in [5], in assay [6], in [7], in [8], in [9] and in [10] was “inactive” in each case.
For the compound `COc1ccc(S(=O)(=O)Nc2cc(-c3c(O)ccc4ccccc34)c(O)c3ccccc23)cc1`, the parasite growth, % of control (lower = inhibition) in assay [1] came out at 23.7%. The growth, % of control in [2] was found to be 49.9%. Moreover, in assay [3], the cell viability, % of control (lower = more cytotoxic) was determined as 5.48%. Also, the viability (% of control) in assay [4] was determined as 3.97%. For the same compound, the Potency entry in assay [5] and in assay [6] was “inactive” each time. The Potency was 16.6 µM (active) in assay [7], 10.5 µM (active) in assay [8], 4.18 µM (active) in [9] and 18.7 µM (active) in assay [10].
Take `CC(=O)ON=C1C(c2c(O)[nH]c3cc(Br)ccc23)=Nc2ccccc21`: in assay [1], the parasite growth, % of control (lower = inhibition) came to 6.05%. Also, in [2], the growth, % of control worked out at 2.46%. Besides, in assay [3], the cell viability, % of control (lower = more cytotoxic) came to 129%. Also, the viability (% of control) in [4] worked out at 17.5%. The Potency entry in [5] and in assay [6] was “inactive” each time. Also, the Potency in [7] was 2.96 µM (active); in [8] it was 9.35 µM (active); in assay [9], 7.43 µM (active); in [10] it was 7.43 µM (active).
Regarding `Cc1cc(Nc2ncc3c(n2)N(C)C(=O)N(c2cc(NC(=O)c4cccc(C(F)(F)F)c4)ccc2C)C3)n(C)n1`, the parasite growth, % of control (lower = inhibition) in [1] amounted to 15.8%. Moreover, the growth, % of control in assay [2] is 10.8%. The cell viability, % of control (lower = more cytotoxic) in [3] worked out at 11.1%. Moreover, in assay [4], the viability (% of control) came to 7.39%. The Potency result in [5] and in [6] was “inactive” in each case. Also, the Potency was 0.418 µM (active) in assay [7], 0.372 µM (active) in [8], 0.833 µM (active) in assay [9] and 0.418 µM (active) in assay [10].
With `COc1cc(CCc2cc(NC(=O)c3ccc(N4C[C@@H](C)N[C@@H](C)C4)cc3)n[nH]2)cc(OC)c1`, the parasite growth, % of control (lower = inhibition) in [1] turned out to be 43.7%. The growth, % of control in assay [2] was 10.3%. In addition, in assay [3], the cell viability, % of control (lower = more cytotoxic) amounted to 14%. The viability (% of control) in [4] was 4.08%. Besides, the Potency entry in [5] and in assay [6] was “inactive” in each case. Moreover, the Potency was 18.7 µM (active) in [7], 16.6 µM (active) in [8], 16.6 µM (active) in assay [9] and 13.2 µM (active) in assay [10].
With `COc1cc(OC)cc(-c2ccc3ncc4ccc(=O)n(-c5ccc(N6CCNCC6)c(C(F)(F)F)c5)c4c3c2)c1`, the parasite growth, % of control (lower = inhibition) in assay [1] came to 18.6%. Besides, the growth, % of control in [2] came to 9.36%. Also, in [3], the cell viability, % of control (lower = more cytotoxic) came to 13.6%. Besides, the viability (% of control) in [4] is 5.34%. The Potency result in [5] and in [6] was “inactive” in each case. Also, the Potency in assay [7] was 2.96 µM (active); in [8], 2.64 µM (active); in [9] it was 4.18 µM (active); in assay [10], 3.32 µM (active).
For `O=C(C=CC=Cc1ccc2c(c1)OCO2)N1CCCCC1`, in [1], the parasite growth, % of control (lower = inhibition) was 123%. In assay [2], this compound had a growth, % of control of 95%. Also, in assay [3], the cell viability, % of control (lower = more cytotoxic) was 122%. Further, in assay [4], the viability (% of control) was found to be 101%. Moreover, the results for the Potency in [5] and in assay [6] were 14.8 µM (active) and 10.5 µM (active), respectively. Further, the Potency result in assay [7], in assay [8], in assay [9] and in [10] was “inactive” in each case.
On to `CC(=O)O[C@@]12CO[C@H]1C[C@H](O)[C@@]1(C)C(=O)[C@H](O)C3=C(C)[C@@H](OC(=O)C(O)[C@@H](NC(=O)OC(C)(C)C)c4ccccc4)C[C@@](O)([C@@H](OC(=O)c4ccccc4)[C@@H]21)C3(C)C` (stereo not given in full), for which, in assay [1], the parasite growth, % of control (lower = inhibition) worked out at 30.4%. The growth, % of control in assay [2] was 4.16%. In assay [3], the cell viability, % of control (lower = more cytotoxic) stood at 22.4%. Moreover, the viability (% of control) in assay [4] is 8.89%. The Potency entry in assay [5], in assay [6], in assay [7], in [8], in assay [9] and in [10] was “inactive” each time.
